Data from a collection of fitness landscapes (doi:10.1016/j.celrep.2020.107928).
In all, about 81,000 sequences were measured (“one-hybrid fitness for binding parS DNA”: median about -0.17, highest 2% from about 0.51 on). This is one part of a sample in which the highest values are shown more often than they occur.

B1: Caulobacter ParB omega fusion; a variant is named by its letters at X, in order, B8GW30 (parent)
chain: MESVVVGEPGMSEGRRGLGRGLSALLGEVDAAPAQAPGEQLGGSREAPIEILQRNPDQPRRTFREEDLEDLSNSIREKGVLQPILVRPSPDTAGEYQIVAGERAWRAAQRAGLKTVPIMVRELDDLAVLEIGIIENVQRADLNVLEEALSYKVLMEKFERTQENIAQTIGKSXSHVANXMRLLXLPDEVQSYLVSGELTAXHARAIAAAADPVALAKQIIEGGLSVRETEALARKAPNLSAGKSKGGRPPRVKDTDTQALESDLSSVLGLDVSIDHRGSTGTLTITYATLEQLDDLCNRLTRGI

Variants of: B1
Experiment: one-hybrid fitness for binding parS DNA (scaled: cognate 1, non-cognate 0); higher = stronger binding
Details: with parS DNA site
In short: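 In E. coli USO, a HIS3 reporter with its site placed 19 bp from the promoter was used to select Caulobacter ParB variants randomised at four specificity codons. Growth lasted 48 hours at 37°C on histidine-free M9 containing 0.1 mM IPTG and 5 mM 3-AT. Fitness was taken as the log change in variant-to-wild-type read ratio from Illumina sequencing of pre- and post-selection plasmids, rescaled between the non-cognate and cognate sites.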

one-hybrid fitness for binding parS DNA, 0.956:
RAMC

one-hybrid fitness for binding parS DNA, 0.596:
RWYT

one-hybrid fitness for binding parS DNA, 0.533:
REKG

one-hybrid fitness for binding parS DNA, 0.507:
RWWT

one-hybrid fitness for binding parS DNA, 0.264:
RWQN

one-hybrid fitness for binding parS DNA, 0.424:
RTNN

one-hybrid fitness for binding parS DNA, 0.548:
RWGT
RAQA

one-hybrid fitness for binding parS DNA, 0.982:
RTMC

one-hybrid fitness for binding parS DNA, 0.975:
RYNG

one-hybrid fitness for binding parS DNA, 0.246:
RTFH

one-hybrid fitness for binding parS DNA, 0.609:
RACA

one-hybrid fitness for binding parS DNA, ≤ 0.2:
IMTG
GAKE
CNSF
GRPA
CRST
IKCT
RAMR
RKMH
RKMP
RMMP
RFMD
RAMQ
TLMF
GTMC
LVSA
ITSK
DYWG
THDS
RKMK
YPLS
RTMP
RHMP
RSMP
RSMD
AGSI
PTDS
FNHS
TAPE
GYWS
EPIG
PHQC
MHER
KLAC
REYG
RERH
REKN
REVS
REVG
QTIM
KYAR
EYFS
PLFV
VHQV
TPHK
RYNK
RYHK
RYHQ
RYCD
RYYH
IKAI
HHKY
RSDE
FGTM
PPRW
KGNG
QLTS
DASE
GWLC
EELW
SCTR
IRQT
VEHR
RYWK
RYWQ
RYSD
RYGR
RYSP
AIYV
RKII
QIVC
KAHG
VQHT
HLQY
RYDP
RYRH
RYRP
RYDH
SLFE
WPSR
QMHP
VYQY
SHPH
RWNQ
RWAR
PRFH
HAWM
IKVG
EEHS
NPMG
CKHA
GRFC
PTDC
AWVV
DFLV
TRVH
KVCE
NTDV
SNDS
RWCF
RWCY
PDGT
PKSV
QRHM
THKG
MWHG
YDRG
TVTH
GSYT
MYQT
GLVV
RWSD
RWQD
RWKQ
THYN
TFIW
SPRC
DYFS
HAPN
RKAW
FTYI
RVVV
SIHC
LMAG
QCAE
RLAR
RLFP
FKTR
LCPN
GYEP
DACA
NANA
FRDR
TQKT
WTHY
REHK
GALF
VMFV
LLFI
NAQA
NARA
DARA
PICM
LVHY
WEWS
SNSE
RTND
RTDH
FLHS
LGVG
ALYT
QTLN
DVLN
TSTW
EGNL
RQDK
RQDQ
AQKR
ICTY
TAVI
FVPC
LNCS
DVAA
NVAA
ELAG
GGPT
CRIG
ILFC
DQVG
LIPT
RQPP
RQIP
RQPN
RQIR
RQID
PHRE
KTEC
QHGS
NLTC
VSIA
TPVW
SHLF
STKF
TPQT
VRSR
VFSG
HISS
ADIG
PGTC
LVVH
HWLK
MKPK
SPFG
RLDR
RLNP
HMTH
YIMG
ADTW
VKGM
WSTL
RAKD
RAVK
RMYE
FKCS
AGFC
RTFP
RTAD
RTAP
LFRV
GSFC
RVWI

one-hybrid fitness for binding parS DNA, 0.974:
RYCG

one-hybrid fitness for binding parS DNA, 0.258:
RLFH

one-hybrid fitness for binding parS DNA, 0.387:
RWIT
RQPT

one-hybrid fitness for binding parS DNA, 0.339:
RWNY

one-hybrid fitness for binding parS DNA, 0.455:
RLNN

one-hybrid fitness for binding parS DNA, 0.462:
RYLY
RAKN

one-hybrid fitness for binding parS DNA, 0.437:
RWET

one-hybrid fitness for binding parS DNA, 0.563:
RADA

one-hybrid fitness for binding parS DNA, 0.948:
RLFC

one-hybrid fitness for binding parS DNA, 0.989:
RTDS

one-hybrid fitness for binding parS DNA, 1.03:
RTFS

one-hybrid fitness for binding parS DNA, 0.863:
RQDC

one-hybrid fitness for binding parS DNA, 0.383:
RYYN

one-hybrid fitness for binding parS DNA, 0.256:
RQIY

one-hybrid fitness for binding parS DNA, 0.404:
RTDN

one-hybrid fitness for binding parS DNA, 0.324:
RYLM

one-hybrid fitness for binding parS DNA, 0.66:
REKS

one-hybrid fitness for binding parS DNA, 0.602:
RAYA

one-hybrid fitness for binding parS DNA, 0.435:
RMMN
RQNN

one-hybrid fitness for binding parS DNA, 0.647:
RQIT

one-hybrid fitness for binding parS DNA, 0.824:
RFMC
RAKT

one-hybrid fitness for binding parS DNA, 0.618:
RWQT

one-hybrid fitness for binding parS DNA, 0.735:
RQIC

one-hybrid fitness for binding parS DNA, 0.986:
RYLG

one-hybrid fitness for binding parS DNA, 0.874:
RTNS

one-hybrid fitness for binding parS DNA, 0.806:
RLDT

one-hybrid fitness for binding parS DNA, 0.658:
RARA

one-hybrid fitness for binding parS DNA, 0.389:
RHMN

one-hybrid fitness for binding parS DNA, 0.529:
RERS

one-hybrid fitness for binding parS DNA, 0.231:
RAPA

one-hybrid fitness for binding parS DNA, 0.913:
RYDG

one-hybrid fitness for binding parS DNA, 0.89:
RYWG

one-hybrid fitness for binding parS DNA, 0.614:
RWAT

one-hybrid fitness for binding parS DNA, 0.92:
RYRG

one-hybrid fitness for binding parS DNA, 0.43:
RWVT

one-hybrid fitness for binding parS DNA, 0.233:
GPYH

one-hybrid fitness for binding parS DNA, 0.897:
RKMC

one-hybrid fitness for binding parS DNA, 0.928:
RSMC

one-hybrid fitness for binding parS DNA, 0.611:
RWCT
RVFA

one-hybrid fitness for binding parS DNA, 0.318:
RWSN

one-hybrid fitness for binding parS DNA, 0.665:
RWST

one-hybrid fitness for binding parS DNA, 0.77:
RAVT

one-hybrid fitness for binding parS DNA, 0.971:
RYQG

one-hybrid fitness for binding parS DNA, 0.582:
RVAA

one-hybrid fitness for binding parS DNA, 0.433:
RTMN

one-hybrid fitness for binding parS DNA, 0.207:
RYQF

one-hybrid fitness for binding parS DNA, 0.461:
RAIA

one-hybrid fitness for binding parS DNA, 0.287:
REYS

one-hybrid fitness for binding parS DNA, 0.968:
RTAS

one-hybrid fitness for binding parS DNA, 0.947:
RQNC

one-hybrid fitness for binding parS DNA, 0.512:
RWDT

one-hybrid fitness for binding parS DNA, 0.722:
RWRT

one-hybrid fitness for binding parS DNA, 0.31:
RYQM

one-hybrid fitness for binding parS DNA, 0.221:
RQND

one-hybrid fitness for binding parS DNA, 0.284:
RWPT

one-hybrid fitness for binding parS DNA, 0.382:
RYCN

one-hybrid fitness for binding parS DNA, 0.299:
RLDM

one-hybrid fitness for binding parS DNA, 1:
RYHG

one-hybrid fitness for binding parS DNA, 0.655:
RWHT

one-hybrid fitness for binding parS DNA, 0.995:
RLAC

one-hybrid fitness for binding parS DNA, 0.556:
RWLT

one-hybrid fitness for binding parS DNA, 0.992:
RMMC

one-hybrid fitness for binding parS DNA, 0.811:
RWKT

one-hybrid fitness for binding parS DNA, 0.242:
RFMN

one-hybrid fitness for binding parS DNA, 0.682:
RWNT

one-hybrid fitness for binding parS DNA, 0.205:
RYGF

one-hybrid fitness for binding parS DNA, 0.908:
RHMC
RLNT

one-hybrid fitness for binding parS DNA, 0.426:
RQPC

one-hybrid fitness for binding parS DNA, 0.997:
RYYG

one-hybrid fitness for binding parS DNA, 0.984:
RYSG

one-hybrid fitness for binding parS DNA, 0.595:
RANA

one-hybrid fitness for binding parS DNA, 0.535:
RQPS

one-hybrid fitness for binding parS DNA, 0.497:
RWFT

one-hybrid fitness for binding parS DNA, 0.87:
RQIS

one-hybrid fitness for binding parS DNA, 0.97:
RYGG

one-hybrid fitness for binding parS DNA, 0.342:
RLAM

one-hybrid fitness for binding parS DNA, 0.466:
RYNY

one-hybrid fitness for binding parS DNA, 0.23:
RAVQ
